Values joined by “and” are separate entries in the source; they are usually repeats but may differ in a detail not shown here. Identical values can stand only once. Screen size: about 31,000 compounds; about 360 (1.2%) were called active. Not shown: some 8% with an inconclusive outcome. The call rests on the fitted dose curve. What follows is part of a selection rich in actives, with near analogues and random picks from the rest. A call without a number means that no potency is given here.
Potency means the concentration at half of the fitted maximal effect.

In the assay the target is Polyprotein P1234 (Chikungunya virus (strain S27-African prototype)) (UniProt Q8JUX6). Description: Primary qHTS for inhibitors of NSP2Pro chikungunya virus (CHIKV). Further: nearly all actives have a fitted effect of over 60% in size. The following applies: FRET peptide cleavage, fluorescence 1 h; series mostly up to 24.9 µM. The source says: PI: Natalia J. Martinez Ph.D. National Center for Advancing Translational Sciences (NCATS), National Institute of Health (NIH), Rockville, Maryland Chikungunya virus (CHIKV) is a mosquito-borne RNA virus that has emerged as one of the most important global arboviral threats in the last decade. Although the first CHIKV vaccine has recently been FDA approved for use in healthy adults at increased risk, to date, there are no available antiviral drugs for CHIKV infection. CHIKV nsP2 protease plays a crucial role in the processing of the viral polypeptide precursor to release enzymes required for viral replication, thus making it a promising drug target for antiviral discovery. Here, we established a high-throughput pipeline to identify small molecule inhibitors of nsP2 proteolytic activity. The pipeline is composed of a suite of 1,536-well in vitro assays to support quantitative high-throughput (qHTS) screening campaigns. Specifically, we developed a fluorescence resonance energy transfer (FRET)-based assay using a fluorogenic peptide substrate encompassing an endogenous cleavage site and purified recombinant protease domain (nsP2pro). Using this assay, we interrogated ~37,000 small molecules, including those in drug repurposing libraries as well as chemically diverse and medicinal chemistry-friendly compounds. Hits were selected for follow-up validation against full-length nsP2 and an additional peptide. FRET-based 1,536-well assays for papain, hepatitis C virus NS3-4A, and human furin proteases were implemented to characterize compound selectivity. […] Novel compounds were identified to be potential nsP2 inhibitors and molecular docking analyses were performed to explain the binding mode of selected hits. In vitro antiviral activity was evaluated for a subset of compounds using a high-throughput CHIKV infection assay. To our knowledge, the pipeline presented here is unprecedented for CHIKV antiviral discovery research.
Chain of Polyprotein P1234 (Chikungunya virus (strain S27-African prototype)) (Q8JUX6 whole entry, looked up): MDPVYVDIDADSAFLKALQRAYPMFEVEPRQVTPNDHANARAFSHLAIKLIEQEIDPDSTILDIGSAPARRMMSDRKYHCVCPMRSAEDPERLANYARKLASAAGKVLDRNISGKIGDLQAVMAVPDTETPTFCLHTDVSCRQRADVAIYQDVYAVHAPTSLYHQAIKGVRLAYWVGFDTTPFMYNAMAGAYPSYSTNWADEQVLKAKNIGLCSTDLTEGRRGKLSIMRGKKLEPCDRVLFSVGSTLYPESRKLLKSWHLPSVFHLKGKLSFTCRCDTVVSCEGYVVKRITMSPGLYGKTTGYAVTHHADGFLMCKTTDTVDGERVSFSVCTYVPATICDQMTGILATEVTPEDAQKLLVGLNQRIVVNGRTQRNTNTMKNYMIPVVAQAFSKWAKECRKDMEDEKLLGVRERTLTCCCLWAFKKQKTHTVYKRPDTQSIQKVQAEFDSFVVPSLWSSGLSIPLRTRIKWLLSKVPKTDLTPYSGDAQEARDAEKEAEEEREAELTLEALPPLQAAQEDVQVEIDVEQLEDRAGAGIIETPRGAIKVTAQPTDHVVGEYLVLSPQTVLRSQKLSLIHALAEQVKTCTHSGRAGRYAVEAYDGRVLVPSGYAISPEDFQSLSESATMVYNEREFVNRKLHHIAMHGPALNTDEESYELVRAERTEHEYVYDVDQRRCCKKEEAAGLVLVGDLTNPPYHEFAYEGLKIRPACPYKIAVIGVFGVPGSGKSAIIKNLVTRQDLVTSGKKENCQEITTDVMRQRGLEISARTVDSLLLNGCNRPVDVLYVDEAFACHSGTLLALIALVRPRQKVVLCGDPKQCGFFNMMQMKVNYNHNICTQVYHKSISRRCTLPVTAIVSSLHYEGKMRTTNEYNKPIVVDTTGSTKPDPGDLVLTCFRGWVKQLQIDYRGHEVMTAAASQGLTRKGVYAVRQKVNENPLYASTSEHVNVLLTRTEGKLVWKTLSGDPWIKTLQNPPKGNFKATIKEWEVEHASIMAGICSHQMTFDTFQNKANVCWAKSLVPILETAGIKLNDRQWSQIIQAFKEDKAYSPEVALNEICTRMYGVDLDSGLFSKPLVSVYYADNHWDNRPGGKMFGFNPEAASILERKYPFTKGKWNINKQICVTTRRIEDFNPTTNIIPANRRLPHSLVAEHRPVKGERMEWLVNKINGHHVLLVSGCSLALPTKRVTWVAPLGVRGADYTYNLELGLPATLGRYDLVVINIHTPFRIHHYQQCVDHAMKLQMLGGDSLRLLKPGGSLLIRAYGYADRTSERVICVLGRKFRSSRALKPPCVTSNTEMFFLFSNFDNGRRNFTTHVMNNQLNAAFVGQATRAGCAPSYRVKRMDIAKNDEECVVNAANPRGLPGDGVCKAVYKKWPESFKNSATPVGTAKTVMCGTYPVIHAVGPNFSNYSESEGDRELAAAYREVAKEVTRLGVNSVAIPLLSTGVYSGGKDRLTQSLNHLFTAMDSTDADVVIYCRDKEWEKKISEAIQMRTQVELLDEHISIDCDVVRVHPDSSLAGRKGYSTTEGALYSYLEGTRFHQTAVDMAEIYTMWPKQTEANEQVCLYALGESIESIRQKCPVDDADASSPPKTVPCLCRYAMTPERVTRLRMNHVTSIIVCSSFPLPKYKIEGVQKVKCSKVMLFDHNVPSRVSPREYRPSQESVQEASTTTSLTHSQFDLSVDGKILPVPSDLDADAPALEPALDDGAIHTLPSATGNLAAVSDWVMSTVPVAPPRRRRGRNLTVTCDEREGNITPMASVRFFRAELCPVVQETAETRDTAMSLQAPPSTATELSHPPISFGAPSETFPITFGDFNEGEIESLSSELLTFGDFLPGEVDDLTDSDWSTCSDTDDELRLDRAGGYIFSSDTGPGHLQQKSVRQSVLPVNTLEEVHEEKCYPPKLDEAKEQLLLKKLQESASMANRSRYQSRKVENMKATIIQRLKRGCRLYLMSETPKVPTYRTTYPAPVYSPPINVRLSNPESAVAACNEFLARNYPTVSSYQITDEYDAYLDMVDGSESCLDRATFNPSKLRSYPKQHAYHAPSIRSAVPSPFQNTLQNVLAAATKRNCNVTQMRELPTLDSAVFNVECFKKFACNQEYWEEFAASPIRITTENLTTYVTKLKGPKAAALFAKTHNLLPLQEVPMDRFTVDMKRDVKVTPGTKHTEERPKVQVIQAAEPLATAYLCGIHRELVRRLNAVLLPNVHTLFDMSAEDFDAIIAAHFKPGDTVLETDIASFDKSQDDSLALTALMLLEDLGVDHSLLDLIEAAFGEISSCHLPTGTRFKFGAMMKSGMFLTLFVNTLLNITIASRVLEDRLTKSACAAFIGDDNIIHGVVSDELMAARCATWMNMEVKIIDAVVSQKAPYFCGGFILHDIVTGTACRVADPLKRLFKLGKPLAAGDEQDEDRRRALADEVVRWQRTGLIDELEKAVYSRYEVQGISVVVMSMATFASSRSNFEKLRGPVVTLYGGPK
PROTOCOL TABLE (as described by Inglese J, Shamu CE and Guy RK. 2007) SEQUENCE No. (e.g., 1, 2, 3, etc.); […] (e.g., Cells, Incubation, Reagent, etc.); VALUE; DESCRIPTION. 1; Control / Compound; 20 nL; Echo 655 acoustic dispenser, Greiner 1536-well solid bottom black plate. 2; Enzyme; 4 uL; BioRAPTR FRD liquid dispenser (Beckman Coulter). 3; Incubation; 15 min; room temperature. 4; Reagent; 4 uL; 2.5 uM Peptide 2 substrate. 5; Incubation; 1 hr; room temperature. 6; Detection; Fluorescence; WiewLux microplate reader (PerkinElmer), 525 nm excitation, 598/25 nm emission. NOTES (numbers refer to sequence numbers above). 1. Briefly, 20 nL DMSO, positive control ZnAc (20nM final concentration), and test compounds were transferred into a 1,536-well solid bottom black plate (789176-F, Greiner One) via Echo 655 acoustic dispenser (Beckman Coulter). For primary screens, compounds were tested at 7 concentrations, 1:3 dilution points ranging from 25 uM to 34 nM. Follow-up confirmatory screens were carried out at 11 concentrations, 1:3 dilution points from 25 uM to 0.42 nM. 2. Four uL nsP2pro enzyme mix (150 nM final concentration) in 10 mM Tris-HCl pH 8.0 with 0.01% Tween 20 assay buffer was dispensed into the plate using a BioRAPTR FRD liquid dispenser (Beckman Coulter). 3. The plate was incubated at room temperature (protected from light) for 15 min 4. Four microliter of peptide 2 substrate (2.5 uM final concentration) in assay buffer was added to the plate. 5. After 1 hour, plates were immediately read on a ViewLux high-throughput CCD imager (Exposure = 10 sec, Gain = High, Speed = Slow, Binning = 2X). The above assay was also incorporated in the NCATS HTS facility41, which allowed for robotic liquid and compound dispensing, microplate handling, and fluorescence reading.. REFERENCE: Inglese J, Shamu CE and Guy RK, Reporting data from high throughput screening of small molecule libraries, Nature Chemical Biology, 2007, 3(8): 438-441. doi.org/10.1038/nchembio0807-438.
In general terms: Quantitative high-throughput screening tests each substance at several concentrations.
Regarding `C=C1C(=O)OC2C=C(C)CC/C=C(\CO)CC(O)C12` (centres undefined), the Potency entry was “inactive”.
The same measure for `CCc1noc(-c2cn(C3CCN(C(=O)C4(c5ccccc5)CC4)C3)nn2)n1` (centres undefined): “inactive”; for `CCS(=O)(=O)N1CCc2cc(C(=O)NCc3ccc(OC)cc3)ccc21`: “inactive”.
With `O=C(C1CCCC1)N1CC2(CCCN(Cc3ccccn3)C2)Cc2ccccc21` (centres undefined) the entry was “inactive”; with `CCOC(=O)N1CCc2c(sc3c2c(=O)n(Cc2ccccc2)c(=O)n3CC(=O)Nc2cccc(C)c2)C1`, “inactive”; with `CC1CCN(S(=O)(=O)c2ccc3c(ccn3CCC(=O)NCc3ccc(N(C)C)cc3)c2)CC1`, “inactive”.
Consider `CCCNC(=O)C(CC)n1nc(CC)n2c(cc3oc(C)cc32)c1=O` (centres undefined), for which the Potency result was “inactive”.
The same measure for `COc1ccccc1CNC(=O)CN1CCCC(CO)(CC2CC2)C1` (centres undefined): “inactive”; for `Cc1ccc(Cl)cc1NC(=O)/C(C#N)=C\c1cn(Cc2ccc(F)cc2)c2ccccc12`: “inactive”; for `CCN(c1ncnc2c1cnn2-c1ccc(C)cc1)C1CCCCC1`: “inactive”.
With `CCOCCOC1CCN(S(=O)(=O)c2ccc(OC)cc2)CC1` the entry was “inactive”; with `Cc1c(P(=S)(c2ccccc2)c2ccccc2)[n+]2ccccc2n1CCCCc1ccccc1`, “inactive”; with `CCCN1CCc2nc(N3CCN(C)CC3)ncc2C1`, “inactive”.
As for `COCC(=O)N(C[C@H]1O[C@@H](CC(=O)NC2CC2)[C@H](O)[C@@H]1O)C[C@H]1O[C@@H](CC(=O)NC2CC2)[C@H](O)[C@@H]1O`, the Potency result is “inactive”.
With `COc1cccc(Nc2ccc(N3CCN(C(C)=O)CC3)cc2)c1OC` the entry was “inactive”; with `COc1ccc(/C=C2/C(=O)Nc3ccccc32)cc1O`, “inactive”.
As for `CCCc1nc(C(=O)N2CCC3(CCCNC3)C2)cs1` (centres undefined), the Potency result is “inactive”.
On to `N#CSc1cc(SC#N)c(N)nc1N`, for which the Potency was 664 nM (active) and 351 nM (active) and 1.24 µM (active).
For the compound `CCN(CC)c1cc(CCC(=O)NCc2cc(F)ccc2F)ccn1`, the Potency entry is “inactive”.
On to `COc1cccc(-c2cc(C(=O)N3CCN(c4ncccn4)CC3)c3cnn(C)c3n2)c1`, for which the Potency entry is “inactive”.
The same measure for `COc1ccccc1CC(=O)N1CCc2c(nc3cc(-c4ccccc4Cl)[nH]n3c2=O)C1`: “inactive”; for `Oc1ccc2c3c1O[C@H]1c4[nH]c5c(N=C=S)cccc5c4C[C@@]4(O)[C@@H](C2)N(CC2CC2)CC[C@]314`: “inactive”.
As to `O=C(Nc1nc(-c2ccccc2)cs1)c1ccncc1NS(=O)(=O)c1ccc(-c2ccccc2)cc1`, the Potency entry is “inactive”.
The same measure for `Cc1ccc(CNC(=O)CSC2=Nc3ccccc3C3=NC(C)C(=O)N23)cc1` (centres undefined): “inactive”.
Take `COc1ccc(C2=Nn3c(nnc3-c3ccccc3OC)SC2)cc1OC1CCCC1`: the Potency result is “inactive”.
On to `O=C(Cn1c(=O)n(-c2ccc(F)cc2)c(=O)c2sccc21)Nc1cccc(C(F)(F)F)c1`, for which the Potency result is “inactive”.
The same measure for `CCOC(=O)c1ccc(NC(=O)C2CC(=O)N(c3ccc(C(C)C)cc3)C2)cc1` (centres undefined): “inactive”; for `COc1cc(OC)c(NC(=O)c2ccc(Cc3cc4c(cc3C)C(C)(C)CCC4(C)C)o2)c(OC)c1`: 11.1 µM (active); for `Cc1nc(C)c(-c2ccc3ncnc(NCc4ncc[nH]4)c3c2)s1`: “inactive”.
